Source: PubChem BioAssay
TRPV1 agonist: agonists of human vanilloid receptor 1 (TRPV1); hit rate 0.19% among 320,000; activation, % at 8.33 µM; Q8NER1; TRPV1-expressing cells, Fluo-8 calcium influx, agonist mode; in the data active = activation above about 80%; inconclusive = between about 30% and that limit
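Cells expressing TRPV1 were dye-loaded with Fluo-8 and read kinetically: 10 s baseline, 3 min after compound (agonist portion), then 2 min after EC20 capsaicin (allosteric enhancer portion). Calcium-bound dye fluorescence at 480/520 nm.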
TRPML1 ag: activates the human TRPML1 channel; TRPML1-expressing cells, Ca2+ dye fluorescence, FDSS; activation, % (no concentration beside the values); hit rate 0.12% among 410,000; in the data active = activation above about 50%; inconclusive = mostly about 30% to 49%
Target sequence (Q9GZU1 whole entry, looked up): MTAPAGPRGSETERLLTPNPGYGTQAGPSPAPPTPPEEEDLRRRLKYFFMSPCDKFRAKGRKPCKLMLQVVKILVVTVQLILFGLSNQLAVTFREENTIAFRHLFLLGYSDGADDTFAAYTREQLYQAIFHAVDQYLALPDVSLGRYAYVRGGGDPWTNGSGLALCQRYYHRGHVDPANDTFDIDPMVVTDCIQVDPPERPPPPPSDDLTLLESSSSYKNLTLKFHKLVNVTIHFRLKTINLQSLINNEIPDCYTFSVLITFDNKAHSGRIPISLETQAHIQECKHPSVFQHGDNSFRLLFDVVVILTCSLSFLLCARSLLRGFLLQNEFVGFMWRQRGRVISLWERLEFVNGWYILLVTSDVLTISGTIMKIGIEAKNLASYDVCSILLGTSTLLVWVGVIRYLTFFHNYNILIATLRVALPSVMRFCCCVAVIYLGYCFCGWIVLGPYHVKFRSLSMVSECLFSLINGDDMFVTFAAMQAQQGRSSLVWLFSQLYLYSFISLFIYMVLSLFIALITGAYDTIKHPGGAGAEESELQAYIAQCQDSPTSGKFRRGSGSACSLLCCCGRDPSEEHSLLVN
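Cells: TRPML1-DL, 1X Tet inducer, ~16 h at 37 degrees C/5% CO2. Dye: ABD Ca8 no-wash + quencher, 45-90 min RT. Read: 10 s baseline, compound add, 110 s agonist phase; 54-4 EC80 (4uM final), 110 s antagonist phase.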
TRPML1 inh: human mucolipin-1 channel inhibition. Q9GZU1. TRPML1-inducible cells, Ca2+ dye fluorescence, FDSS; active compounds read low; inhibition of EC80 agonist-evoked calcium signal. activity change, negative = inhibition, % (concentration not given with the values). hit rate 0.02% among 390,000. AID 624415; in the data active = activity change below about -50%; inconclusive = between about -30% and that limit;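 note: stimulus is agonist 54-4 at its EC80 concentration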
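Tet-induced TRPML1-DL cells loaded with Ca8 no-wash calcium dye were read kinetically on FDSS. Compound addition was followed by EC80 agonist 54-4 (4 uM final); inhibition was read over 110 s.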
TRPV1 potentiator: enhances activation of the human vanilloid receptor TRPV1. potentiation, % at 8.33 µM. Q8NER1. hit rate 0.02% among 320,000. TRPV1-expressing cells, Fluo-8 calcium influx, capsaicin EC20 potentiation; in the data active = potentiation above about 80%; inconclusive = between about 30% and that limit
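Fluo-8 calcium influx in TRPV1-expressing cells, kinetic read (ex 480/em 520 nm). Compound added and read 3 min for agonist activity, followed by capsaicin at EC20 final and 2 min further read for enhancement.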
Each line names hits and unclear results; the compound was inactive in the other large screens. Hits are enriched below; roughly 0.31% of the tested compounds scored in any of these assays.

CCN(CC)c1ccc(C(=O)NNC(=O)CCl)cc1	TRPV1 potentiator 123
O=C(Nc1ccccc1)c1csc(-c2ccccc2)n1	TRPV1 agonist 85
CCCN1C(=O)/C(=C/c2ccc(N3CCCC3)c(C)c2)NC1=S	TRPML1 ag 67 (no result: TRPV1 agonist, TRPV1 potentiator)
Cc1c(C(=O)N2CCC(c3nc4ccccc4s3)CC2)oc2cc(Br)ccc12	none (no result: TRPV1 agonist, TRPV1 potentiator)
CCOC(=O)[C@H]1[C@H]2COc3ccc(Br)cc3[C@@H]2N2C(=O)c3cc(F)c(F)cc3NC(=O)[C@@]12C	TRPV1 agonist 84.1, TRPV1 potentiator inconclusive
CCN(CC)S(=O)(=O)c1ccc(/C=C/C(=O)Nc2ccc(N3CCOCC3)cc2)cc1	TRPV1 agonist 90.0
Nc1cc(=O)[nH]c(=O)n1-c1ccc(Cl)cc1	TRPML1 inh -76.9
CCc1ccc(NC(=O)c2onc(C)c2Cl)cc1	TRPV1 agonist 89.4
CCOC(=O)N1CCN(c2ccc(Cl)cc2)CC1	TRPV1 agonist inconclusive
Cc1cc(/C=C2\NC(=S)N(C)C2=O)ccc1N1CCCC1	TRPV1 agonist 89, TRPML1 ag 94
COc1cc(CNc2ccc3[nH]c(=O)[nH]c3c2)ccc1OCc1ccccc1F	TRPV1 agonist inconclusive
CCOc1ccccc1CNC(=O)C1CCCN(c2ncnc3c2nc2n3CCCCC2)C1 (centres undefined)	none
O=C1NNC(c2ccccc2)=N/C1=C\c1ccco1	none
CC[N+](CC)(CC)c1ccc(/C=C/c2ccnc3ccccc23)cc1	none (no result: TRPV1 agonist, TRPML1 inh, TRPV1 potentiator)
O=C(/C=C/c1ccccc1)Nc1cccnc1Cl	TRPV1 agonist 84
CCOc1ccccc1-c1c2cc(O)c(=O)cc-2oc2cc(O)c(O)cc12	TRPV1 agonist inconclusive, TRPML1 ag 110.0
Cc1cc(=O)[nH]c(SCCCOc2ccc(F)cc2)n1	none
CC(C)(C)S(=O)(=O)c1cnc(-c2ccc(Cl)cc2)nc1N	TRPML1 ag 74.2 (no result: TRPV1 agonist, TRPV1 potentiator)
CC(C)(C)n1ncc2c(=O)n(Cc3ccc(Cl)c(OC(F)(F)F)c3)cnc21	none (no result: TRPV1 agonist, TRPV1 potentiator)
CN(C)c1ccc(/C=C/C=C2/C=Cc3ccccc32)cc1	none (no result: TRPV1 agonist, TRPML1 inh, TRPV1 potentiator)
O=c1cc2oc3cc(O)c(O)cc3c(-c3ccccc3O)c-2cc1O	none
Cc1cc(C(C)(C)C)oc1C(=O)N(CC(=O)NC1CCCC1)c1cccc(C(F)(F)F)c1	TRPV1 agonist inconclusive, TRPML1 ag 52
CC(C)(C)n1nnnc1C(c1ccccc1F)N(Cc1ccco1)CC1CCCO1 (centres undefined)	TRPV1 agonist inconclusive, TRPML1 ag 66
COc1cc(Cl)c(C)cc1NC(=O)Cc1ccc(OC)c(OC)c1	TRPV1 agonist 89.2
CCn1nnc2c(N3CCCC3)ncnc21	none (no result: TRPV1 agonist, TRPML1 inh, TRPV1 potentiator)
Cc1ccc2oc(C(=O)N3CCC(c4nc5ccccc5s4)CC3)c(C)c2c1	TRPML1 ag 54 (no result: TRPV1 agonist, TRPV1 potentiator)
CCOC(=O)[C@H]1[C@H]2COc3ccc(Cl)cc3[C@@H]2N2C(=O)c3cc(OC)ccc3NC(=O)[C@@]12C	TRPV1 agonist inconclusive
CN(C)c1cc2c3ccccc3ccc2c2ccccc12	none (no result: TRPV1 agonist, TRPML1 inh, TRPV1 potentiator)
CC(=O)C[n+]1cccc(Br)c1	none (no result: TRPV1 agonist, TRPML1 inh, TRPV1 potentiator)
CC(C)(C)S(=O)(=O)c1cnc(N2CCCCC2)nc1N	none
CCOC(=O)c1ccc(Nc2nnc(C)c3ccccc23)cc1	TRPV1 agonist 86
COc1ccc(NC(=O)C2(c3ccc(NC(=O)c4ccc(C)cc4)cc3)CCCC2)cc1	none
Cc1cccc(NC(=O)c2sc(-n3nc(C)c(Cc4ccc5c(c4)OCO5)c3C)nc2C)c1C	none (no result: TRPV1 agonist, TRPV1 potentiator)
Cn1nccc1C(=O)NC1CCCc2c1cnn2-c1ccc(C(C)(C)C)cc1 (centres undefined)	TRPV1 agonist 81.0
CCOc1c(Nc2ccc(C(C)C)cc2)c(=O)c1=O	TRPV1 agonist 83
CCOC(=O)C(/C=C(\C#N)C(=O)OCC)=C(/N)N1CCN(c2ccc(Cl)cc2)CC1	TRPML1 ag 68.5
CCCOc1cccc(OCCSc2nc(C)cc(=O)[nH]2)c1	TRPV1 agonist 81.6
Cc1ccccc1-c1ccc(/C=C2/SC(N3CCOCC3)=NC2=O)o1	TRPV1 agonist 84.5
CCc1ccc(/C=N/NC(=O)c2c[nH]c3ccccc23)s1	TRPV1 agonist 84.6
CCOC(=O)[C@H]1[C@H]2COc3ccc(Cl)cc3[C@@H]2N2C(=O)c3ccc(Cl)cc3NC(=O)[C@@]12C	TRPV1 agonist 87.2
COc1ccc(N2CC(NC(=O)C3CCCCC3)CC2=O)cc1OC (centres undefined)	none (no result: TRPV1 agonist, TRPV1 potentiator)
CCN1C(=O)c2cccc3c(Cl)ccc(c23)C1=O	none
CN(CCN(C)c1nc(-c2cccs2)nc2ccccc12)C(=O)OC(C)(C)C	none (no result: TRPV1 agonist, TRPML1 inh, TRPV1 potentiator)
CC(C)C(=O)Nc1ccc(C(=O)CN2C(=O)NC3(CCOc4ccccc43)C2=O)cc1 (centres undefined)	TRPV1 agonist 90.9
O=C(Cc1cccs1)Nc1cccc(-c2nnc(-c3ccco3)o2)c1	TRPV1 agonist inconclusive, TRPV1 potentiator 89
O=C(NCCC1=CCCCC1)c1ccc([N+](=O)[O-])cc1	TRPV1 agonist 89
Cc1cc(N2CCCCC2)nc(N)n1	TRPML1 ag 55.8
O=C(c1cc(-c2ccc(Br)cc2)on1)N1CCCCCC1	TRPV1 agonist inconclusive
CCOC(=O)[C@H]1[C@H]2COc3cc(OC)ccc3[C@@H]2N2C(=O)c3ccc(C)cc3NC(=O)[C@@]12C	TRPV1 agonist 82.2
CCN(CC)c1ccc2cc(-c3nnc(-c4ccncc4)o3)c(=O)oc2c1	TRPV1 agonist 106.9, TRPML1 ag 116.0, TRPML1 inh inconclusive, TRPV1 potentiator inconclusive
CC(C)(C)n1ncc2c(=O)n(Cc3ccc(Cl)c(C(F)(F)F)c3)cnc21	none (no result: TRPV1 agonist, TRPV1 potentiator)
O=S1(=O)CCO[C@H]2CCCC[C@@H]2N1Cc1ccc(Cl)cc1	none (no result: TRPV1 agonist, TRPML1 inh, TRPV1 potentiator)
N#Cc1cc(C(=O)c2cc(F)ccc2O)cn(-c2nccs2)c1=O	TRPV1 agonist inconclusive, TRPML1 ag 124.4
Cc1ccc([C@@H]2CC(=O)[C@@H]3CN(S(=O)(=O)c4ccc(C)cc4)[C@H](c4cccc5ccccc45)C[C@@H]3N2S(=O)(=O)c2ccc(Cl)cc2)cc1	none (no result: TRPV1 agonist, TRPV1 potentiator)
N#Cc1cc(C(=O)c2ccccc2O)cn(-c2nccs2)c1=O	TRPV1 agonist 87.1, TRPML1 ag 64.2
C#CCN(Cc1ccc(OC)cc1)S(=O)(=O)C=C	none (no result: TRPV1 agonist, TRPML1 inh, TRPV1 potentiator)
Cc1cc(C)c(NC(=O)C(=O)NCC(c2cccnc2)N2CCN(Cc3ccccc3)CC2)c(C)c1 (centres undefined)	none (no result: TRPV1 agonist, TRPV1 potentiator)
Cn1nc(-c2ccc(F)cc2)nc2c(=O)n(C)c(=O)nc1-2	none (no result: TRPV1 agonist, TRPML1 inh, TRPV1 potentiator)
Cc1cc(C(=O)NCCC2=CCCCC2)ccc1[N+](=O)[O-]	TRPV1 agonist 83
Cc1cc(C)nc(/N=C(\N)Nc2ccc(F)c([N+](=O)[O-])c2)n1	TRPML1 ag 75 (no result: TRPV1 agonist, TRPV1 potentiator)
O=C(NNC(=O)c1csc(-c2ccccc2)n1)c1ccccc1	none (no result: TRPV1 agonist, TRPV1 potentiator)
O=S(=O)(Nc1cccc2cccnc12)C1CC1	none
